# Compound activity (PubChem)
# Only a selection was taken, and hits are over-represented in it overall.
# A1 inh = inducers of caspase activity in MEF A1-2A-BIM cells, primary screen, A1 inhibitor project, cell-based, CaspaseGlo luminescence. caspase-Glo luminescence, 3 h; percent of clofoctol signal, DMSO as zero. caspase activation, % (test concentration not listed). 0.51% of 21,000 active;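 active = most replicate scores above 10, or exactly half above 10 with mean activity above 10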;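 note: effector caspase 3 and 7 activity cleaving a DEVD luciferin substrate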
# * = called active by the depositor.
SMILES,A1 inh
Nc1cccc(C2OCCCO2)c1,1.1
C[C@H]1CN([C@@H](C)CO)C(=O)c2cc(NC(=O)Nc3ccc(C(F)(F)F)cc3)ccc2O[C@@H]1CN(C)Cc1ccc2c(c1)OCO2,0.6
O=C(O)CSC12CC3CC(CC(C3)C1)C2,0.6
CCn1c2c(c3cc(C4CCCCC4)ccc31)CCCC2=O,0.5
Cc1c(C(=O)Nc2ccc(S(=O)(=O)N3CCCCC3C)cc2)oc2ccccc12 (centres undefined),0.0
FC(F)(F)c1[nH]nc(-c2ccccc2)c1C12CC3CC(CC(C3)C1)C2,11.0*
CCCn1nc(NC(=O)c2cccc(Cl)c2)c2cc3cc(C)ccc3nc21,12.2*
Cc1[nH]c2ccccc2c1C(O)c1cccnc1 (centres undefined),1.2
Cc1ccc(NC(=O)c2oc3ccc(S(=O)(=O)N4CCCC4)cc3c2C)cc1C,-0.5
Cc1[nH]c2ccccc2c1C(c1ccccc1)N1CCN(C)CC1 (centres undefined),65.7*
S=C(NCc1csc2ccccc12)NCC1CC1,0.6
Cc1cc(C)cc(NC(=O)c2cc3ccccc3o2)c1,-4.4
O=C(NCc1cccnc1)/C(=C\c1ccc(Br)cc1)S(=O)(=O)c1ccccc1,1.0
O=C(CCn1c(SCc2cccc(F)c2)nc2ccccc2c1=O)NCCc1ccccc1,19.4*
CC(C)[N+]1(C)C2CC[C@@H]1CC(OC(=O)C(CO)c1ccccc1)C2 (some centres undefined),0.3
CCOC(=O)c1ccc(NC(=O)c2oc3c(c2C)-c2nn(Cc4ccc(C)cc4)cc2CC3)cc1,21.8*
c1ccc(-c2nc(C34CC5CC(CC(C5)C3)C4)cs2)cc1,-1.3
O=S(=O)(Cc1ccccc1)NCc1ccccc1,-0.8
Cc1ccccc1C(=O)Nc1cccc(-c2cn3ccccc3n2)c1,-1.0
Cc1c(C(=O)Nc2ccccc2Br)oc2ccc(S(=O)(=O)N3CCCC3)cc12,60.0*
c1ccc(C(c2ccccc2)N2CCN(CCCc3c[nH]c4ccccc34)CC2)cc1,1.1
CCOC(CCn1c(SCc2cccc(F)c2)nc2ccccc2c1=O)OCC,1.1
Cc1ccc(SCC(=O)Nc2cc(C)on2)cc1,-0.8
COC(=O)C1C(=O)NC(SCc2ccccc2)=C(C#N)C1c1ccccc1 (centres undefined),0.6
O=C(COc1ccc(NS(=O)(=O)c2cccc3cccc(Cl)c23)cc1)N1CCOCC1,0.1
SMILES,A1 inh
COc1cc(NC(=O)COc2cc(C)c(Cl)c(C)c2)ccc1NC(=O)c1cc2ccccc2o1,16.5*
C=C1SC(Nc2ccc(F)cc2F)=NC1(CC)CC,0.2
CCn1c2c(c3cc(C4CCCCC4)ccc31)CCC/C2=N\O,15.3*
N=C1/C(=C/c2ccco2)C(=O)N=C2SC(C3CCCCC3)=NN12,0.2
O=C1Cc2c([nH]c3ccc([N+](=O)[O-])cc23)-c2ccccc2N1,10.0*
CC(C)N(Cc1ccccc1)C(=O)C1=CCN(S(=O)(=O)c2ccc(F)cc2)CC1,0.3
COc1ccc(C(=O)Nc2ccc(-c3cn4ccccc4n3)cc2)cc1,31.1*
COc1cccc2sc(=NC(=O)Cc3cccc4ccccc34)n(C)c12,10.1*
Cc1ccc(S(=O)(=O)N(C)C[C@@H]2Oc3ccc(NC(=O)CCCN(C)C)cc3C(=O)N([C@@H](C)CO)C[C@H]2C)cc1,0.5
CCC(C(=O)NCc1cccc(OC)c1OC)n1sc2ccccc2c1=O (centres undefined),0.4
O=C(CSc1nc2ccccc2c(=O)n1CCc1ccccc1)NCCc1ccccc1,-0.8
CCn1c2c(c3cc(Br)ccc31)CCCC2=O,0.0
CCCCCCN(CCCCCC)C(=O)Cc1c(-c2ccc(F)cc2)[nH]c2ccccc12,-0.7
Cc1cccc(NC(=O)c2cccc(Cn3nc(C)c(Cl)c3C)c2)c1C,-0.6
CCOC(=O)c1c(C)c(C(=O)Nc2ccc(C(C)C)cc2)c(C)n1C,1.2
Cc1cn(S(=O)(=O)c2ccc(F)cc2)cn1,-0.3
Cc1nn(-c2ccccc2)nc1CNC(=O)c1cccs1,-0.9
O=C(NCc1cccnc1)C1=CCN(S(=O)(=O)c2ccccc2)CC1,-0.1
COc1cccc(C(CC(=O)Nc2sc3c(c2C#N)CCCC3)NC(=O)c2ccccc2)c1 (centres undefined),-2.4
CC(C)(C)c1cc(NC(=O)CSc2n[nH]c(=O)n2-c2ccc3c(c2)OCCO3)cc(C(C)(C)C)c1,-0.3
O=C(NCc1cccnc1)/C(=C\c1cccc(Oc2ccccc2)c1)S(=O)(=O)c1ccccc1,47.0*
COc1cc(OC)cc(-c2nc(N)c3c(C)c(-c4ccc(OC)c(OC)c4)sc3n2)c1,10.1*
COc1cc2c(cc1NC(=O)CC(C)(C)C)oc1ccccc12,1.2
CSC(=Nc1ccc(C)c(C)c1)NC#N,-0.6
N#CSCC(=O)C12CC3CC(CC(C3)C1)C2,36.2*
SMILES,A1 inh
O=C(CSc1ccc(F)cc1Cl)C12CC3CC(CC(C3)C1)C2,0.5
CCN=C1SC(CC(=O)Nc2cccc(C(=O)O)c2)C(=O)N1CC (centres undefined),1.7
COc1ccc(NC(=O)N(C)C[C@H]2Oc3ccc(NC(=O)c4ccncc4)cc3C(=O)N([C@H](C)CO)C[C@H]2C)cc1,0.4
C[C@@H]1CN([C@H](C)CO)C(=O)c2cc(N(C)C)ccc2O[C@@H]1CN(C)S(=O)(=O)c1cccs1,-0.1
C[C@@H]1CN([C@H](C)CO)C(=O)c2cc(NS(=O)(=O)c3cn(C)cn3)ccc2O[C@@H]1CN(C)CC1CCCCC1,-0.3
COC(=O)c1cc(NC(=O)c2cccc(Cl)c2)cc(C(=O)OC)c1,0.0
C[C@H](CO)N1C[C@H](C)[C@@H](CN(C)Cc2ccncc2)Oc2ccc(NC(=O)Cc3ccccc3)cc2C1=O,-0.6
COc1ccc(S(=O)(=O)Nc2ccc3c(c2)C(=O)N([C@@H](C)CO)C[C@H](C)[C@@H](CN(C)Cc2ccc(-c4ccccc4)cc2)O3)cc1,0.2
C[C@@H]1CN([C@@H](C)CO)C(=O)c2cc(NS(=O)(=O)c3ccc(Cl)cc3)ccc2O[C@@H]1CN(C)S(=O)(=O)c1ccc(Cl)cc1,-0.4
O=C(c1ccc2c(c1)OCCCO2)N1CCOCC1,1.3
O=C1Cn2nnc(C(=O)c3ccccc3)c2C2(CCCCC2)O1,0.7
O=c1oc2ccccc2c2c1ncn2CCN1CCCC1,0.2
CNC(=O)Cn1cc2c(n1)-c1c(oc(C(=O)N3CCCC3)c1C)CC2,-0.3
COc1cccc(NC(=O)COc2ccccc2OC)c1,-2.8
Cc1ccc(-c2cc(=O)[nH]c3ccccc23)cc1,-0.3
Cc1cc(-c2c(C(=O)Sc3ccccc3)c(C)nn2-c2ccccc2)no1,-0.4
Cc1ccc(SC(=O)c2c(C)noc2-c2cc(C)on2)cc1,9.8*
CCOC(=O)c1ccc(NC(=O)c2ccc(C(C)(C)C)cc2)cc1,0.2
COc1ccc(NC(=O)c2ccc(CSc3ccccn3)cc2)cc1,-0.1
CCc1ccc2[nH]c(C(=O)NC(C)COC)cc2c1 (centres undefined),-0.5
C=C1C(=O)O[C@@H]2/C=C(/CO)CC/C=C(/C)C[C@H](OC(=O)C(C)CO)[C@@H]12 (some centres undefined),-1.0
CC(C)(C)c1n[nH]c(C(C)(C)C)c1Cc1c(F)cccc1Cl,-0.5
COc1ccccc1C1CCN(Cc2cccc3ccccc23)CC1,1.9
CSc1c(-c2ccc(Cl)cc2)[nH]c2ccccc12,13.8*
CC(C)c1ccc(CNC(=O)c2ccc(=O)[nH]c2)cc1,-1.1
